# According to ChEMBL document CHEMBL5308504, “Tm Shift (DSF) assay results for EUbOPEN Chemogenomics Library” (2023):
# Columns and labels:
# Settings in all cases: Compound concentration 20.0 uM, Protein concentration 2.0 uM, Result type QC Liability
# [1] = target: Tyrosine-protein kinase ABL1 (Homo sapiens) (UniProt P00519)
# [2] = target: Cyclin-dependent kinase 2 (Homo sapiens) (UniProt P24941)
# [3] = target: Casein kinase I isoform delta (Homo sapiens) (UniProt P48730)
# [4] = target: Glycogen synthase kinase-3 beta (Homo sapiens) (UniProt P49841)
# Glycogen synthase kinase-3 beta (Homo sapiens), sequence (P49841 whole entry, looked up): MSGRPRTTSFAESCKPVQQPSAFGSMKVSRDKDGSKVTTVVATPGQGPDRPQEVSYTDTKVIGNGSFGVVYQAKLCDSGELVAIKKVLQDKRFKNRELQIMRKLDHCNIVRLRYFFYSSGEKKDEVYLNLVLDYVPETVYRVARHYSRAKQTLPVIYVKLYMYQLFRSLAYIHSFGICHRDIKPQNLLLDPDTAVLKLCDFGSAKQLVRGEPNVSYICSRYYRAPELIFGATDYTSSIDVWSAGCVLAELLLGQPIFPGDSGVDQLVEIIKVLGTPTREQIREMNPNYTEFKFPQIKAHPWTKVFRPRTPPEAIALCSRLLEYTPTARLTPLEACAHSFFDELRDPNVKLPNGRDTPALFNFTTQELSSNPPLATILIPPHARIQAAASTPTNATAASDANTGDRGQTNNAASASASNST
# [5] = target: Mitogen-activated protein kinase 1 (Homo sapiens) (UniProt P28482)
# Mitogen-activated protein kinase 1 (Homo sapiens), sequence (P28482 whole entry): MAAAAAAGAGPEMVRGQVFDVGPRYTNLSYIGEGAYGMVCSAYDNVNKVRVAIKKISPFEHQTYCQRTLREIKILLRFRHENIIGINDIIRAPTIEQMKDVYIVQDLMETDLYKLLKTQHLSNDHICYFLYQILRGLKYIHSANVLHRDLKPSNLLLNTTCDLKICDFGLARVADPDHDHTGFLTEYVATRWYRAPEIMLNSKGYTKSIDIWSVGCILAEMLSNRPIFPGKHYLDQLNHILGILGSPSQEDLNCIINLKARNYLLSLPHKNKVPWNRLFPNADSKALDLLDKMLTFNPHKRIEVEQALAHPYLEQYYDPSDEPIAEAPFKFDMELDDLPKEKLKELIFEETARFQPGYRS
# [6] = target: T1, Aurora kinase A (Homo sapiens) (UniProt O14965)
# T1 sequence (whole entry): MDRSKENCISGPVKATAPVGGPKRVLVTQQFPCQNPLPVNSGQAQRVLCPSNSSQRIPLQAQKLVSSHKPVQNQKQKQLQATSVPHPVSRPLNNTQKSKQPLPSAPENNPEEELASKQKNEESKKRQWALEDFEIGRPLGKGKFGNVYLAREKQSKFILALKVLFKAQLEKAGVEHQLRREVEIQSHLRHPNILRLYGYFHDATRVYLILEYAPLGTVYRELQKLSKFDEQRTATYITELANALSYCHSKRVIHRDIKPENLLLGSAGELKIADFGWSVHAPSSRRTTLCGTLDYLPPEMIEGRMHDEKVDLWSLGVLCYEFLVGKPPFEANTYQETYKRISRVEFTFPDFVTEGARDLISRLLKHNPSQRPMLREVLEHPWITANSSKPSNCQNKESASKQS
# [7] = target: T2, Transcription intermediary factor 1-alpha (Homo sapiens) (UniProt O15164)
# T2 sequence (whole entry): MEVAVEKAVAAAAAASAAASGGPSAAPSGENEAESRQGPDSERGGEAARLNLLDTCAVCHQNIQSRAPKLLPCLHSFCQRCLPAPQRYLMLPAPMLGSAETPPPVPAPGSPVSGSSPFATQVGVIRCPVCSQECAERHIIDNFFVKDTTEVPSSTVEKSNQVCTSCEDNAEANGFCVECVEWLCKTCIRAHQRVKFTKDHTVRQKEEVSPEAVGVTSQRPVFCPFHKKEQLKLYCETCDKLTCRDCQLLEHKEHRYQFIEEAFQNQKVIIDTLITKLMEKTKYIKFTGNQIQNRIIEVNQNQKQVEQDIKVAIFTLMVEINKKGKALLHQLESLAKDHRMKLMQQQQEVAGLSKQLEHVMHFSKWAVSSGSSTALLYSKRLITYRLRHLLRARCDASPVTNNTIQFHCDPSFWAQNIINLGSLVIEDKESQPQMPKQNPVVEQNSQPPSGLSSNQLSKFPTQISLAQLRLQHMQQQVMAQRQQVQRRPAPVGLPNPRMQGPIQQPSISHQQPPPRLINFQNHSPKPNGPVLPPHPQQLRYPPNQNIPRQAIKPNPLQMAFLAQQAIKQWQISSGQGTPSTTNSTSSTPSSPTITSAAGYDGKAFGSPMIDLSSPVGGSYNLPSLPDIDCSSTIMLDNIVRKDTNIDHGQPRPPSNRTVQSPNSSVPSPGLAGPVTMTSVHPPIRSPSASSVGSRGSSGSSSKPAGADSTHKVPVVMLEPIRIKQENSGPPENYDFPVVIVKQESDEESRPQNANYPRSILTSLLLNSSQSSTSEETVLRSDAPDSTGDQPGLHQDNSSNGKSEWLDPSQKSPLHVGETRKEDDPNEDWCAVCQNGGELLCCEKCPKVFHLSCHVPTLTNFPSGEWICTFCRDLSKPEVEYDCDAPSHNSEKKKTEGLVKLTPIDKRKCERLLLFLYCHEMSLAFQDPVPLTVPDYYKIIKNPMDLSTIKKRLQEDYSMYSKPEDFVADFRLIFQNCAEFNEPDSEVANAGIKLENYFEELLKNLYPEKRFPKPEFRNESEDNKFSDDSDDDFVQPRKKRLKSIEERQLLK
# Tyrosine-protein kinase ABL1 (Homo sapiens), sequence (P00519 whole entry): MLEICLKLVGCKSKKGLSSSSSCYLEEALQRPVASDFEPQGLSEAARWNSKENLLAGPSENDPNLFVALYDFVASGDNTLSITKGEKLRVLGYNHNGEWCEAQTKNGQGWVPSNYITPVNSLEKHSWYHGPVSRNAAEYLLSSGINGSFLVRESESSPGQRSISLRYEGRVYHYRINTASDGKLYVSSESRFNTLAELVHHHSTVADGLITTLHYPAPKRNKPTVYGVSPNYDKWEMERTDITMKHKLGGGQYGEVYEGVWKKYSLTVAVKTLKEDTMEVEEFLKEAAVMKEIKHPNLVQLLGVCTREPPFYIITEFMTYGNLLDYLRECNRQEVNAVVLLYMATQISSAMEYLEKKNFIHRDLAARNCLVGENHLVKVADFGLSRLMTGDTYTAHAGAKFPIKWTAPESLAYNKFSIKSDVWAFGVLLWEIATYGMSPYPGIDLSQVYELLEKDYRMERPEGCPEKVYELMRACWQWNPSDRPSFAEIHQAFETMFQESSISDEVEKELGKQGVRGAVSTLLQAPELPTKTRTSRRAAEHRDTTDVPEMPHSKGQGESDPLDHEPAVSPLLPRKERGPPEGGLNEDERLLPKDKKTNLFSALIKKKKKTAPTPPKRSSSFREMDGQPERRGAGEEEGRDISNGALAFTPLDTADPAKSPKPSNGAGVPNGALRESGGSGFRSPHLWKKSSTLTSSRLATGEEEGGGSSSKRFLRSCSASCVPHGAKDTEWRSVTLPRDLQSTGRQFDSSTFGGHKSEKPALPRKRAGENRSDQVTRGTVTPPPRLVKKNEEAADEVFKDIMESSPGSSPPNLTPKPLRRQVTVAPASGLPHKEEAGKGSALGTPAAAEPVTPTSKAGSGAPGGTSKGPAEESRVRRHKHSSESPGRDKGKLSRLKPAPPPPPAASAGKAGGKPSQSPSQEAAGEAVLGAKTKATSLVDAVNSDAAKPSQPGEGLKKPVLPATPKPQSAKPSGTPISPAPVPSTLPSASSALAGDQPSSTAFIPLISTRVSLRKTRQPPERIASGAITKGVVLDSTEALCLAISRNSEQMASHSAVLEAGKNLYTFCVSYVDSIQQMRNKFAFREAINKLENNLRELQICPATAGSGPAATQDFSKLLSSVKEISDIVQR
# Casein kinase I isoform delta (Homo sapiens), sequence (P48730 whole entry, looked up, canonical isoform): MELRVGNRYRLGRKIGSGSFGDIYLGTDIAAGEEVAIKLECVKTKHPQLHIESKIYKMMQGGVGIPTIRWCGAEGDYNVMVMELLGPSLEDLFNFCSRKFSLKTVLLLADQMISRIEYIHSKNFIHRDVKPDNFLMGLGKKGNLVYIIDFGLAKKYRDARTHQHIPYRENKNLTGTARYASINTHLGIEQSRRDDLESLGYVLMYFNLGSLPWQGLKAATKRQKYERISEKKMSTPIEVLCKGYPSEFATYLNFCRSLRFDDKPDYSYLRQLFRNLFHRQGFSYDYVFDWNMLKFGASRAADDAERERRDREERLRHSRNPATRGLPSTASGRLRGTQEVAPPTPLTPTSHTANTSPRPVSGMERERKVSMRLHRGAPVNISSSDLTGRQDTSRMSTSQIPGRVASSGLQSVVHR
Compound,ΔTm [1] [°C],ΔTm [2] [°C],ΔTm [3] [°C],ΔTm [4] [°C],ΔTm [5] [°C],ΔTm [6] [°C],ΔTm [7] [°C]
CNc1nc(-c2cc(C(=O)N3CCN(Cc4ccc(Cl)cc4)CC3)c(Cl)cn2)cs1,-0.06,0.89,0.17,0.59,0.23,-0.18,0.39
COP(=O)(CCC(N)C(=O)O)Oc1cccc(CC(=O)O)c1 (centres undefined),-0.06,0.07,0.36,-0.02,0.13,-0.17,0.32
Cn1ncc(-c2nc(N[C@H]3CC[C@H](N)CC3)ncc2Cl)c1CC1CC1,0.41,12.7,9.79,9.59,2.41,2.45,-3.6
CCN1C(=O)C(c2cccc(C(=O)O)c2)C(=O)N(c2ccccc2)c2cc(C(F)(F)F)ccc21 (centres undefined),-0.5,-0.13,0.29,-1.43,0.17,-0.25,0.23
C=C[C@@]12CCc3cc(O)ccc3[C@H]1CC[C@@]1(C)[C@H]2CC[C@@H]1O,0.27,0.21,0.08,1.27,0.21,0,-0.42
N[C@H](C(=O)O)[C@@H]1CC(Cl)=NO1,-0.08,0.85,0.22,0.23,0.14,-0.37,-0.82
Cc1cc(Cl)ccc1S(=O)(=O)NC[C@H]1C2CCC(CC2)[C@@H]1/C=C\CCCC(=O)O,-0.05,-0.53,-0.27,-1.54,0.13,-0.34,-0.51
CN1CCN(C(=O)Cc2ccc(N/C(=C3\C(=O)Nc4cc(Cl)ccc43)c3ccccc3)cc2)CC1,8.52,1.7,1.29,6.21,-0.19,1.19,-2.36
CCCn1cc(-c2cc(C3C(=O)N(CC)c4ccc(C(F)(F)F)cc4N(c4ccccc4)C3=O)cc(OC)c2O)cn1 (centres undefined),-0.36,1.16,0.47,-1.32,-7.84,0.54,0.28
COc1ccc(OC(=O)N(CC(=O)O)Cc2ccc(OCCc3nc(-c4ccccc4)oc3C)cc2)cc1,0.16,-0.27,0.56,-1.96,0.18,-0.93,-4.78
Cc1nnc2n1-c1sc3c(c1C(c1ccccc1Cl)=NC2)CC(C(=O)N1CCOCC1)C3 (centres undefined),0.38,1.08,0.02,-0.24,0.25,0.1,0.23
CNC(=O)c1cc(C(=O)NC2CC2)cn(Cc2ccccc2)c1=O,0.07,0.96,-0.04,-0.41,0.38,-0.78,-0.29
OCC1OC(n2cnc3cc(Cl)c(Cl)cc32)C(O)C1O (centres undefined),0.32,–,1.91,0.18,0.27,0.42,-1.91
O=C1CCC(N2Cc3cc(CNC(=O)C(F)(F)c4ccc(Cl)cc4)ccc3C2=O)C(=O)N1 (centres undefined),0.53,0.76,0.06,0.18,0.34,-0.46,-0.96
Cc1nnc2n1-c1sc(CCC(=O)N3CCOCC3)cc1C(c1ccccc1Cl)=NC2,0.15,0.99,0.34,-0.2,0.13,0.01,0.29
C[C@H](CCC(=O)O)[C@H]1CC[C@H]2[C@@H]3[C@@H](O)C[C@@H]4C[C@H](O)CC[C@]4(C)[C@H]3CC[C@]12C,0.07,0.52,0.77,-0.56,0.29,-1.74,-2.12
COc1nc2ccc([C@@](O)(c3ccc(Cl)cc3)c3cncn3C)cc2c(Cl)c1Cc1ccc(-n2cccn2)cc1,-0.22,-0.1,-0.84,-1.9,-0.39,-0.59,-0.54
Cc1nnc2n1-c1sc3c(c1C(c1ccccc1Cl)=NC2)C[C@H](C(=O)N1CCOCC1)C3,0.62,0.85,0.25,0.26,0.42,-0.08,-0.99
C[C@H](CCC(=O)O)[C@H]1CC[C@H]2[C@@H]3CC[C@@H]4C[C@H](O)CC[C@]4(C)[C@H]3CC[C@]12C,-0.82,-1.65,-3.52,-3.06,-0.88,-4.37,-5.96
CCC(=O)O[C@@H](OP(=O)(CCCCc1ccccc1)CC(=O)N1C[C@H](C2CCCCC2)C[C@H]1C(=O)O)C(C)C (some centres undefined),0.01,0.46,-0.25,-0.61,0.22,-1.22,-3.14

Compound,ΔTm [1] [°C],ΔTm [2] [°C],ΔTm [3] [°C],ΔTm [4] [°C],ΔTm [5] [°C],ΔTm [6] [°C],ΔTm [7] [°C]
CO[C@H](C)CN1CC[C@@]2(C)c3ccc(O)cc3C[C@@H]1C2(C)C,0.21,-0.28,0.29,-0.8,0.34,0.3,0.33
CCOP(=O)(OCC)C(=Cc1cc(C(C)(C)C)c(O)c(C(C)(C)C)c1)P(=O)(OCC)OCC,-0.09,0.15,0.17,-0.29,0.15,-1.17,-3.9
C[C@@H](CO)CCC[C@@H](C)[C@H]1CC[C@H]2[C@@H]3CC=C4C[C@@H](O)CC[C@]4(C)[C@H]3CC[C@]12C,0.11,0.17,0.59,-0.96,0.35,-1.67,-3
COc1ccc(-n2nc(C(F)(F)F)cc2-c2ccc(Cl)cc2)cc1,0.2,1.23,0.03,-0.24,0.69,-0.08,-0.34
C[C@]12CC[C@@H]3c4ccc(C(N)=O)cc4CC[C@H]3[C@@H]1CC=C2c1cncc(F)c1,0.15,-0.32,-4.77,0,0.35,2.37,0.2
O=C(NCCN1CCC2(CC1)C(=O)NCN2c1cccc(F)c1)c1ccc2ccccc2c1,-0.28,0.17,0.58,-0.14,0.08,0.16,0.18
CO[C@@H](C)CN1CC[C@]2(C)c3cc(O)ccc3C[C@H]1C2(C)C,0.73,0.61,0.53,-0.14,0.27,-0.25,0.53
CS(=O)(=O)c1ccc(-c2cnc(N)c(C(=O)Nc3ccccc3)n2)cc1,0.67,0.23,-0.19,3.54,0.38,0.45,-1.74
C[C@@H]1CC[C@@]2(OC1)O[C@H]1[C@@H](O)[C@H]3[C@@H]4CC[C@H]5C[C@@H](O[C@@H]6O[C@H](CO)[C@H](O[C@@H]7O[C@H](CO)C(O)[C@H](O[C@@H]8OC[C@@H](O)[C@H](O)[C@H]8O)[C@H]7O[C@@H]7O[C@H](CO)[C@H](O)[C@H](O[C@@H]8O[C@H](CO)[C@@H](O)[C@H](O)[C@H]8O)[C@H]7O)[C@H](O)[C@H]6O)[C@H](O)C[C@]5(C)[C@H]4CC[C@]3(C)[C@H]1[C@@H]2C (some centres undefined),0.2,0.55,0.07,-0.93,0.27,-0.73,-3.45
CO[C@H](C)CN1CC[C@]2(C)c3cccc(O)c3C[C@H]1C2(C)C,0.1,0.52,0.27,-0.29,-0.17,-0.21,0.19
C=CC(=O)N1CCC[C@@H](n2nc(-c3ccc(Oc4ccccc4)cc3)c3c(N)ncnc32)C1,2.63,0.83,0.7,-1.96,-6.31,6.21,-4.01
CN(C(=O)CCOCCOCCOCCOCCNc1cccc2c1C(=O)N(C1CCC(=O)NC1=O)C2=O)[C@H]1CC[C@@]2(C)[C@@H](CC[C@@H]3[C@@H]2CC[C@]2(C)[C@@H](c4ccc5ccncc5c4)CC[C@@H]32)C1 (some centres undefined),1.62,0.45,-6.92,2.49,-1.53,-1.77,0
CC[C@H]1[C@@H](O)[C@@H]2[C@H](CC[C@]3(C)[C@@H]([C@H](C)CCC(=O)O)CC[C@@H]23)[C@@]2(C)CC[C@@H](O)C[C@@H]12,-0.12,-0.27,0.56,-0.92,-0.09,-1.71,-1.62
C=CC(=O)Nc1cc(-c2nn(C3CCC(N4CCN(C(C)=O)CC4)CC3)c3ncnc(N)c23)ccc1Oc1ccccc1 (centres undefined),0.84,0.18,0.89,-1.12,0.34,4.07,-1.68
CCN(CC)CCO[C@H]1CC[C@@]2(C)C(=CC[C@@H]3[C@@H]2CC[C@]2(C)C(=O)CC[C@@H]32)C1,0.26,0.63,-0.08,-0.11,0.35,-0.37,-0.77
Cc1nnc2n1-c1sc3c(c1C(c1ccccc1Cl)=NC2)C[C@@H](C(=O)N1CCOCC1)C3,0.78,0.74,0.17,0.5,0.3,0.11,-0.75
Clc1ccccc1C(c1ccccc1)(c1ccccc1)n1cccn1,0.43,0.09,-0.01,-0.43,0.22,-0.47,-0.54
C=CC(=O)Nc1ccc2[nH]c(=O)n(C3CCN(Cc4ccc(-c5ccc6c(c5)NC(=O)CO6)cc4)CC3)c2c1,0.74,-0.1,0.68,3.14,0.64,1.01,-2.17
C[C@@H](CN1CC[C@@]2(C)c3cccc(O)c3C[C@@H]1C2(C)C)OCc1ccccc1,-0.13,0.59,0.25,-1.13,0.48,0.13,0.17
Cc1ccc2c(N)c(C(=O)NC3CCc4cc(N5CC6CCC(C5)N6)ccc4C3)sc2n1 (centres undefined),0.14,-0.27,0.27,-0.23,0.3,-0.05,-1.89
